Experimental data: PubChem BioAssay (NCATS)
Several values for one entry are separate records, joined by “and”; a condition that tells them apart may be missing. Equal values may be shown once. Inconclusive results are not listed. Where a call stands in place of a potency, no number is given. A structure can be active in one record and inactive in another. Activity calls are given as the source filed them. Unless noted, calls come from the whole dose curve; as a rule, active = well fitted curve in the direction sought with a large enough effect; inconclusive = small, poorly fitted or top-dose-only effect, or another doubt; inactive = no such curve, though single readings can be large; an effect the other way counts as inactive or inconclusive.

Key:
[1] = molecular target: Phosphoglycerate kinase, glycosomal (Trypanosoma brucei brucei) (UniProt P07378); assay: qHTS Validation Assay to Find Inhibitors of Phosphoglycerate Kinase (AID 504547)
Sequence of Phosphoglycerate kinase, glycosomal (Trypanosoma brucei brucei) (P07378 whole entry, looked up): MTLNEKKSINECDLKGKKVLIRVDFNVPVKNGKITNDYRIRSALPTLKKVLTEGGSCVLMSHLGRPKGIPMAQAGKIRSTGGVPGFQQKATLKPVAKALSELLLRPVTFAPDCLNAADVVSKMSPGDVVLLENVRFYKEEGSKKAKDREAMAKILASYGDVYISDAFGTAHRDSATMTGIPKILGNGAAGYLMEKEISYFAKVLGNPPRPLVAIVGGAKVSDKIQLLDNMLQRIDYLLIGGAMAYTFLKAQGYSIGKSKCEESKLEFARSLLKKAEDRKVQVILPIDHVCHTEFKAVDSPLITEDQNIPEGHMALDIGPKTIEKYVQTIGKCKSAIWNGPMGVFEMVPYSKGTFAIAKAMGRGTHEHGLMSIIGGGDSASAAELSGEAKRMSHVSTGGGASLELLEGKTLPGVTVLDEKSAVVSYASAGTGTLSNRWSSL
Procedure, shortened: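 PGK activity was coupled to GAPDH (100nM final), which generates the unstable substrate 1,3-bisphosphoglycerate in-well. Reactions ran 60 minutes at room temperature in 100mM TEA pH 7.6, 5mM MgCl2, 0.01% Tween-20, then Kinase-Glo Plus luminescence was read.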

[2] = molecular target: phosphoglycerate mutase (Leishmania major) (UniProt Q4Q090); assay: qHTS Validation Assay to Find Inhibitors of Phosphoglycerate Mutase (AID 504548); note: series mostly up to about 58 µM
Sequence of phosphoglycerate mutase (Leishmania major) (Q4Q090 1-553): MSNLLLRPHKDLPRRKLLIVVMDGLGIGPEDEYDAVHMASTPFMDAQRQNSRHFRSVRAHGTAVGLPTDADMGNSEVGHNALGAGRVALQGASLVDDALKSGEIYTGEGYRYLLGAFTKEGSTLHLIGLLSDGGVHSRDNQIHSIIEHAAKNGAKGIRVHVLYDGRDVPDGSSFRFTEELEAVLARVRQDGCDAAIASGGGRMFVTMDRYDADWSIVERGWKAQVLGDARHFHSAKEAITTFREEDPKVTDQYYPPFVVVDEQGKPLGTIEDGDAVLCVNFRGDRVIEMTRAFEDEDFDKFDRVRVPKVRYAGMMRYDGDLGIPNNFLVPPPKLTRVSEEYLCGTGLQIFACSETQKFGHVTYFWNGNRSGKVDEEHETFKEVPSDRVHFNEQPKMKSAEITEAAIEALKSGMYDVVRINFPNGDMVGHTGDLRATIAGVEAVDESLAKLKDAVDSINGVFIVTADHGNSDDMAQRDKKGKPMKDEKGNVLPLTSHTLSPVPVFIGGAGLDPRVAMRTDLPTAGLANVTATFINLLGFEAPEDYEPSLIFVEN
Procedure, shortened: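 Lm PGAM 1.25nM final; 100 mM TEA pH 7.6, 5 mM MgCl2, 0.01% Tween-20; 45 min RT; Kinase-GloPlus, 10 min; end-point luminescence. Enzyme-free wells as negative controls.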

[3] = molecular target: Ubiquitin carboxyl-terminal hydrolase 1 (Homo sapiens) (UniProt O94782); assay: Inhibitors of USP1/UAF1: Pilot qHTS (AID 504865); note: nearly all actives have a fitted effect of over 35% in size; note: potency is the fitted concentration of half-maximal effect
Sequence of Ubiquitin carboxyl-terminal hydrolase 1 (Homo sapiens) (O94782 whole entry, looked up): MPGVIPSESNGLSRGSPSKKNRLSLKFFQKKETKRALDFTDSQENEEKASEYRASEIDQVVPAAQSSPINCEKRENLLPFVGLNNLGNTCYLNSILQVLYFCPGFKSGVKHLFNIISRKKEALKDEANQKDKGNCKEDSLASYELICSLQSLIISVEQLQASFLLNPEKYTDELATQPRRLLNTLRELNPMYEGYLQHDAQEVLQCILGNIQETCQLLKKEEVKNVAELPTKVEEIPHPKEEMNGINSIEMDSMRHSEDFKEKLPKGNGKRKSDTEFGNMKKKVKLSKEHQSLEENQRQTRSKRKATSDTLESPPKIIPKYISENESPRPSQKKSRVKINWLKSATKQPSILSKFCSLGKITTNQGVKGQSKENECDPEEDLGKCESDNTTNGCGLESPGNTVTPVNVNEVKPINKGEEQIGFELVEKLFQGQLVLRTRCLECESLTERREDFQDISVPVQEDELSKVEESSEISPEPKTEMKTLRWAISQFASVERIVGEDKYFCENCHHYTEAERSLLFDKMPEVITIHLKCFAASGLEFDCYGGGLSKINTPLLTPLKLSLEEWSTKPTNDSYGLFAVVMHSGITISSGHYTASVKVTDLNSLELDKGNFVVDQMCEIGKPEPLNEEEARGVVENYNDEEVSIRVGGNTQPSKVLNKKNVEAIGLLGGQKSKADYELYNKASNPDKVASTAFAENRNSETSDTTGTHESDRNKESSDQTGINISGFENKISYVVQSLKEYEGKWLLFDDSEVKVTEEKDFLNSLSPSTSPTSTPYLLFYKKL
Procedure, shortened: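 Kinetic fluorescence assay: 1nM USP1/UAF1, 15 min compound preincubation, then 150nM Ub-Rho; 480/540 nm.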

[4] = qHTS for Inhibitors of ATXN expression: Validation of Cytotoxic Assay (AID 588349); note: potency is the fitted concentration of half-maximal effect
Procedure, shortened: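 HEK293 cells treated with titrated compound for 72 hr at 37 degrees C; viability read as intracellular ATP by CellTiter Glo luminescence.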

[5] = qHTS for Inhibitors of ATXN expression: Validation (AID 588378); note: series mostly up to about 57 µM; nearly all actives have a fitted effect of over 75% in size
Procedure, shortened: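 Validation of ATXN2 expression inhibitors uses a cell-based luciferase fusion reporter in HEK293 cells, with 24 h compound exposure and paired viability (fluorescence) and reporter (luminescence) end-point reads.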

[6] = molecular target: DNA dC->dU-editing enzyme APOBEC-3G (Homo sapiens) (UniProt Q9HC16); assay: qHTS for inhibitors of Vif-A3G interactions: Validation (AID 588379)
Sequence of DNA dC->dU-editing enzyme APOBEC-3G (Homo sapiens) (Q9HC16 whole entry, looked up): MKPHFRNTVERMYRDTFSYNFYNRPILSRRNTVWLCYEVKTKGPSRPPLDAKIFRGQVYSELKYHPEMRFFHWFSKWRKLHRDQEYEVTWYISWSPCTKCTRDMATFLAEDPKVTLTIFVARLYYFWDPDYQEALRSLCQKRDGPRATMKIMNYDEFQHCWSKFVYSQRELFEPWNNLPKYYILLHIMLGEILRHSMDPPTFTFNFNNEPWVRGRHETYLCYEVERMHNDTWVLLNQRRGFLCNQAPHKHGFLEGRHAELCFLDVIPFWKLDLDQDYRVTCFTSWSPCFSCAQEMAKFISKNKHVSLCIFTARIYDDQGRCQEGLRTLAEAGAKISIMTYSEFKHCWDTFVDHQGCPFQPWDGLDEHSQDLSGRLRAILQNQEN
Procedure, shortened: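 HeLa cells stably expressing Vif and A3G-eYFP, 700 cells/well, incubated overnight at 37 deg C, then exposed to compound overnight at 37 deg C. Inhibition of Vif-mediated degradation read as increased yellow fluorescence (Ex 488/Em 500-530) by laser-scanning cytometry.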

[7] = molecular target: Bile acid receptor (Homo sapiens) (UniProt Q96RI1); assay: qHTS assay for small molecule antagonists of farnesoid X receptor signaling (AID 588526; calls by dose curve)
Sequence of Bile acid receptor (Homo sapiens) (Q96RI1 whole entry, looked up): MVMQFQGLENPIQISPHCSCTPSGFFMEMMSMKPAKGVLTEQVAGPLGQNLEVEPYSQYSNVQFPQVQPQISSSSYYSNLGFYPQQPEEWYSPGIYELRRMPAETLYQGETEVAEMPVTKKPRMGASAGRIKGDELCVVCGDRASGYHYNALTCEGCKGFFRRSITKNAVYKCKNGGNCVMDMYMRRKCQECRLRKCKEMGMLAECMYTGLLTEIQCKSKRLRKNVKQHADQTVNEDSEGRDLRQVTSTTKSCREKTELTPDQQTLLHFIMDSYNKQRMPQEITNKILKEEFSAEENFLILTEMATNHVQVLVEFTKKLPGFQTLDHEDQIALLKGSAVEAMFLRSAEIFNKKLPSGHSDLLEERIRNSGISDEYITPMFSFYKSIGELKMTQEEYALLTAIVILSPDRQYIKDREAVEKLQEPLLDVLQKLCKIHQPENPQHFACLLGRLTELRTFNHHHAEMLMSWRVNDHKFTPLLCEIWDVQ
Procedure, shortened: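 Antagonist mode: titrated compounds tested against chenodeoxycholic acid stimulation (normalized to 50 uM CDCA and DMSO) in GeneBLAzer HEK293T cells for 16 h. Beta-lactamase read by CCF4 fluorescence; IC50 from Hill fits.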

[8] = qHTS assay for small molecule agonists of retinoid X receptor alpha signaling (AID 588544; calls by dose curve); conditions: HEK293T RXRa-UAS-bla, beta-lactamase reporter, 18 h; 530 nm emission
[9] = molecular target: Retinoic acid receptor RXR-alpha (Homo sapiens) (UniProt P19793); assay: as above
Sequence of Retinoic acid receptor RXR-alpha (Homo sapiens) (P19793 whole entry, looked up): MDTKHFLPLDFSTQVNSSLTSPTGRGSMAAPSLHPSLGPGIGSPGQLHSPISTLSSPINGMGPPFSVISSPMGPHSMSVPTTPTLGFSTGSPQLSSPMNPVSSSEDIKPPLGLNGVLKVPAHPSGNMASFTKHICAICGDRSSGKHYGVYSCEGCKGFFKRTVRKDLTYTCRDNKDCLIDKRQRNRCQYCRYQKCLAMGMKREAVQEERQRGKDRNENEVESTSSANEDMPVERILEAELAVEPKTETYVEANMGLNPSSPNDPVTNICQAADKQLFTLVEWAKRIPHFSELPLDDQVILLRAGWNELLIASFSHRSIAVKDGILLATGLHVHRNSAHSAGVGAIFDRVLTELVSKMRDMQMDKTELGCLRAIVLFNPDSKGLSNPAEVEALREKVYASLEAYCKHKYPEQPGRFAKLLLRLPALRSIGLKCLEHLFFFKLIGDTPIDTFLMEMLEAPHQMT

[10] = qHTS assay for small molecule antagonists of peroxisome proliferator-activated receptor delta signaling (AID 588535; active = well fitted inhibition curve with a large enough effect in the signal ratio, with a control signal flat, not every such curve was filed as active; the % refers to the signal ratio;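 for max response: cells co-treated with a PPAR-delta agonist as stimulator during compound exposure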); conditions: HEK293T PPARd-UAS-bla, beta-lactamase FRET ratio, 18 h; 460 nm channel
Procedure, shortened: (§1)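 Antagonist-mode beta-lactamase reporter (GeneBLAzer PPAR-delta-UAS-bla) in HEK293T cells, 2% charcoal/dextran FBS, 4000 cells/well. Compound titrations, 18 h at 37 C; CCF4 ratio read, IC50 and efficacy from Hill fits.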

[11] = molecular target: Peroxisome proliferator-activated receptor delta (Homo sapiens) (UniProt Q03181); assay: as above
Sequence of Peroxisome proliferator-activated receptor delta (Homo sapiens) (Q03181 whole entry, looked up): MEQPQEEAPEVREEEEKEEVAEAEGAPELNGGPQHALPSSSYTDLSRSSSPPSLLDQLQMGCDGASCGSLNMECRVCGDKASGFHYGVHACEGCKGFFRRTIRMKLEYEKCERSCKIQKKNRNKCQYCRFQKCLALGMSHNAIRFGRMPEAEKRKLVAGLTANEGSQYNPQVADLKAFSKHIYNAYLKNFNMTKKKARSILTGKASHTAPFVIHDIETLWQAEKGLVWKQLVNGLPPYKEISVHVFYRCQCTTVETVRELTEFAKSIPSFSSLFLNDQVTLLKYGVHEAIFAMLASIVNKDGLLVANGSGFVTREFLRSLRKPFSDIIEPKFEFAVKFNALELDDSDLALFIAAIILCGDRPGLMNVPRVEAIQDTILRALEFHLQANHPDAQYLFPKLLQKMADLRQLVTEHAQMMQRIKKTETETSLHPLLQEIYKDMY
Procedure, shortened: as §1

[12] = molecular target: Peroxisome proliferator-activated receptor gamma (Homo sapiens) (UniProt P37231); assay: qHTS assay for small molecule agonists of peroxisome proliferator-activated receptor gamma signaling (AID 588536; active = well fitted curve in the direction sought with a large enough effect in the signal ratio, with a control signal flat, not every such curve was filed as active; the % refers to the signal ratio)
Procedure, shortened: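 PPAR-gamma-UAS-bla HEK293 cells in medium with 1% charcoal/dextran-treated FBS were exposed to compounds for 16 h at 37 C. Beta-lactamase activity was read with CCF4 substrate (405 nm excitation, 460/530 nm emission).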

[13] = molecular target: Vitamin D3 receptor (Homo sapiens) (UniProt P11473); assay: qHTS assay for small molecule antagonists of vitamin D receptor signaling (AID 588541; calls by dose curve;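 note: receptor activated by calcitriol during compound treatment; series mostly up to about 77 µM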)
Sequence of Vitamin D3 receptor (Homo sapiens) (P11473 whole entry, looked up): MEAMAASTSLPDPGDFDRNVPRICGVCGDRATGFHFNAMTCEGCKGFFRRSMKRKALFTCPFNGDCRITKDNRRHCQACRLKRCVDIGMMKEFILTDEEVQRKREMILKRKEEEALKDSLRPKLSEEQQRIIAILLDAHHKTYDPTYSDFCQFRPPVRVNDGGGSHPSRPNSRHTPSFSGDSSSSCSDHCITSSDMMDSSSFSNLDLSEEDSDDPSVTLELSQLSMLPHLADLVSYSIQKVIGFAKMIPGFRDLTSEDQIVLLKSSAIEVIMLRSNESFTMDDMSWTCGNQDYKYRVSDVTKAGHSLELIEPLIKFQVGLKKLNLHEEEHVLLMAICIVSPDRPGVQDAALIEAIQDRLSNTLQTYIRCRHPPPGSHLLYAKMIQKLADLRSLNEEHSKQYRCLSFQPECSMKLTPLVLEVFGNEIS
Procedure, shortened: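 VDR-UAS-bla HEK293T cells in 2% charcoal-stripped FBS were stimulated with 1-alpha,25-dihydroxyvitamin D3 (3 nM final) plus compound for 16 h at 37 C. The beta-lactamase CCF4 readout was normalized to 50 nM agonist and DMSO, and Hill fits gave IC50.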

[14] = molecular target: Vitamin D3 receptor (Homo sapiens) (UniProt P11473); assay: qHTS assay for small molecule agonists of vitamin D receptor signaling (AID 588543; calls by dose curve)
Procedure, shortened: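 qHTS in agonist mode: compound titrations stimulate a VDR-driven β-lactamase reporter in HEK293T cells over 16 h at 37 °C. Response normalized to 50 nM 1α,25-dihydroxyvitamin D3 = 100%, DMSO = 0%; Hill fitting gives EC50 and maximal response.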

[15] = molecular target: Glucocorticoid receptor (Homo sapiens) (UniProt P04150); assay: qHTS assay for small molecule agonists of glucocorticoid receptor signaling (AID 588532; active = well fitted curve in the direction sought with a large enough effect in the signal ratio, with a control signal flat; the % refers to the signal ratio); conditions: HeLa MMTV-bla, beta-lactamase ratio, agonist, 18 h; stronger effect = higher value; percent of dexamethasone control, DMSO zero
Sequence of Glucocorticoid receptor (Homo sapiens) (P04150 whole entry, looked up): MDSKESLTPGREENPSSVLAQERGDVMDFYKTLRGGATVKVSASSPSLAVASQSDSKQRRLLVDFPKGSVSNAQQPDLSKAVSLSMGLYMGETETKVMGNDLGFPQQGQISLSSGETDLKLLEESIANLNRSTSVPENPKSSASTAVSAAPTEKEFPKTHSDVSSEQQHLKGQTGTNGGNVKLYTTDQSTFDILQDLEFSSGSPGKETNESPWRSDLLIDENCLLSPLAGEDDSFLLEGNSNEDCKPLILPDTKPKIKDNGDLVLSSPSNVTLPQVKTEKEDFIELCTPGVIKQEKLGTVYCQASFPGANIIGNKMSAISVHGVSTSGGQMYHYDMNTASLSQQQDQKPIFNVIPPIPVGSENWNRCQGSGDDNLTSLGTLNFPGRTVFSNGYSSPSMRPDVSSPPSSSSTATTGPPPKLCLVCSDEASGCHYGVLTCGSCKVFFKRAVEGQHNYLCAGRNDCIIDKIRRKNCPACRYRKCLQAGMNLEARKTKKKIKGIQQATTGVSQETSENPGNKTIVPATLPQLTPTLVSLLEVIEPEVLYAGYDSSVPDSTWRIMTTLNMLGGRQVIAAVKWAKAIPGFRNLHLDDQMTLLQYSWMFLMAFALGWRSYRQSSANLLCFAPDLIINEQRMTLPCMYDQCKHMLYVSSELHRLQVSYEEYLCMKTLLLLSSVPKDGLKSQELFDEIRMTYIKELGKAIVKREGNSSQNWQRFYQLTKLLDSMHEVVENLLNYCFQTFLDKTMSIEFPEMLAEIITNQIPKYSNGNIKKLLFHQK
Procedure, shortened: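 Cells were plated and rested 3-5 h at 37 C, compounds were added in titration and incubated 18 h, then CCF4 substrate was loaded for 2 h at RT before reading blue/green fluorescence. EC50 came from Hill-equation fitting.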

[16] = molecular target: Glucocorticoid receptor (Homo sapiens) (UniProt P04150); assay: qHTS assay for small molecule antagonists of glucocorticoid receptor signaling (AID 588533; active = well fitted inhibition curve with a large enough effect in the signal ratio, with a control signal flat, not every such curve was filed as active; the % refers to the signal ratio)
Procedure, shortened: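 Antagonist-mode qHTS: compound titrations added to GRE-bla HeLa cells, then dexamethasone 2 nM final; 18 h, 37 C. CCF4 FRET fluorescence normalized to dexamethasone and DMSO; IC50 from Hill fit.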

With `CN(C)CC[C@@H](c1ccc(Cl)cc1)c1ccccn1` the outcome [1] was “inactive”, the outcome [2] was “inactive” and the Potency [3] was “inactive”. The Potency [4] was “inactive” and the Potency [5] was “inactive”.
For `C=Cc1c(C)c2cc3[nH]c(cc4nc(cc5nc(cc1[nH]2)C(C)=C5CCC(=O)O)C(CCC(=O)O)=C4C)c(C)c3C=C`, the outcome [1] was “inactive”, the outcome [2] was “inactive” and the Potency [3] was “inactive and 50.1 µM (active)”. For the same compound, the Potency [5] was “inactive”.
With `CC1=C(CC(=O)O)c2cc(F)ccc2/C1=C\c1ccc(S(C)=O)cc1` (configuration not stated) the outcome [1] was “inactive”, the outcome [2] was “inactive” and the Potency [3] was “inactive”. For the same compound, the Potency [4] was “inactive”, the Potency [5] was “inactive” and the outcome [6] was “inactive”.
In the case of `CNCC(O)c1ccc(O)c(O)c1` (configuration not stated), the outcome [1] is reported as “inactive”, the outcome [2] is reported as “inactive” and the Potency [3] is reported as “inactive”. The Potency [5] was “inactive”.
In the case of `CSc1ccc2c(c1)N(CCC1CCCCN1C)c1ccccc1S2` (configuration not stated), the outcome [1] is reported as “inactive”, the outcome [2] is reported as “inactive” and the Potency [3] is reported as “inactive”. For the same compound, the Potency [4] was 25.1 µM (active).
With `CN(C)CCCN1c2ccccc2CCc2ccccc21` the outcome [1] was “inactive” and the outcome [2] was “inactive”.
For `CC(C)(C)c1onc(OCP(=O)(O)O)c1CC(N)C(=O)O` (configuration not stated), the outcome [1] was “inactive”, the outcome [2] was “inactive” and the Potency [3] was “inactive”. The Potency [4] was “inactive” and the Potency [5] was “inactive”.
In the case of `C[C@]12CC[C@@H]3c4ccc(O)cc4CC[C@H]3[C@@H]1CCC2=O`, the outcome [1] is reported as “inactive”, the outcome [2] is reported as “inactive” and the Potency [3] is reported as “inactive”. For the same compound, the Potency [4] was “inactive”, the Potency [5] was “inactive” and the outcome [7] was “inactive”. For the same compound, the max response [8] was 5.7% and the outcome [9] was “inactive”.
For `O=C1N=C(O)CN1/N=C/c1ccc(-c2ccc([N+](=O)[O-])cc2)o1`, the outcome [1] was “inactive”, the outcome [2] was “inactive” and the Potency [3] was “inactive”. For the same compound, the Potency [4] was “inactive” and the Potency [5] was “inactive”.
In the case of `CCN(CC)CCNC(=O)c1cc(Cl)c(N)cc1OC`, the outcome [1] is reported as “inactive”, the outcome [2] is reported as “inactive” and the Potency [3] is reported as “inactive”. The Potency [4] was “inactive” and the Potency [5] was “inactive”.
With `NC(N)=NCCC[C@H](N)C(=O)O` the outcome [1] was “inactive”, the outcome [2] was “inactive” and the Potency [3] was “inactive”. The Potency [4] was “inactive”, the Potency [5] was “inactive” and the outcome [6] was “inactive”.
In the case of `C[C@](N)(Cc1ccc(O)cc1)C(=O)O`, the outcome [1] is reported as “inactive”, the outcome [2] is reported as “inactive” and the Potency [3] is reported as “inactive”. For the same compound, the Potency [4] was “inactive” and the Potency [5] was “inactive”.
For `CNCCC(Oc1ccc(C(F)(F)F)cc1)c1ccccc1` (configuration not stated), the outcome [1] was “inactive”, the outcome [2] was “inactive” and the Potency [3] was “inactive”.
With `CCN(CC)C(C)CN1c2ccccc2Sc2ccccc21` (configuration not stated) the outcome [1] was “inactive”, the outcome [2] was “inactive” and the Potency [3] was 44.7 µM (active) and inactive. For the same compound, the Potency [4] was “inactive”.
With `CN(C)CCOC(C)(c1ccccc1)c1ccccn1` (configuration not stated) the outcome [1] was “inactive”, the outcome [2] was “inactive” and the Potency [3] was “inactive”. The Potency [4] was “inactive”, the Potency [5] was “inactive” and the outcome [7] was “inactive”. The max response [10] was -48.6%, the outcome [11] was “inactive” and the outcome [12] was “inactive”. For the same compound, the outcome [13] was “inactive”, the outcome [14] was “inactive” and the max response [8] was 19.3%. For the same compound, the outcome [9] was “inactive”.
For `OCCN1CCN(CCCN2c3ccccc3Sc3ccc(Cl)cc32)CC1`, the outcome [1] was “inactive”, the outcome [2] was “inactive” and the Potency [3] was “inactive”.
For `OCc1cc(C(O)CNCCCCCCOCCCCc2ccccc2)ccc1O` (configuration not stated), the outcome [1] was “inactive”, the outcome [2] was “inactive” and the Potency [3] was “inactive”.
In the case of `N=c1c[n+](N2CCOCC2)[n-]o1`, the outcome [1] is reported as “inactive”, the outcome [2] is reported as “inactive” and the Potency [3] is reported as “inactive”. For the same compound, the Potency [4] was “inactive” and the Potency [5] was “inactive”.
In the case of `CC1=C(/C=C/C(C)=C/C=C/C(C)=C/C(=O)O)C(C)(C)CCC1`, the outcome [1] is reported as “inactive”, the outcome [2] is reported as “inactive” and the Potency [3] is reported as 79.4 µM (active). For the same compound, the Potency [4] was “inactive”, the Potency [5] was “inactive” and the outcome [6] was “inactive”. For the same compound, the activation [15] was 3.3% (inactive) and -6.04% (inactive), the outcome [16] was “inactive” and the max response [10] was 53.7% and 67%. For the same compound, the outcome [11] was “inactive”, the outcome [13] was “inactive” and the outcome [14] was “inactive”.
With `CCN(CC)CCOC(=O)C1(C2CCCCC2)CCCCC1` the outcome [1] was “inactive”, the outcome [2] was “inactive” and the Potency [3] was “inactive”.
For `C#CCN(C)Cc1ccccc1`, the outcome [1] was “inactive”, the outcome [2] was “inactive” and the Potency [3] was “inactive”. The Potency [4] was “inactive” and the Potency [5] was “inactive”.
In the case of `CC(C)(C)[C@]1(O)CCN2C[C@H]3c4ccccc4CCc4cccc(c43)[C@@H]2C1`, the outcome [1] is reported as “inactive”, the outcome [2] is reported as “inactive” and the Potency [3] is reported as “inactive”. For the same compound, the Potency [4] was “inactive” and the Potency [5] was “inactive”.
In the case of `CC(C(O)c1ccc(O)cc1)N1CCC(Cc2ccccc2)CC1` (configuration not stated), the outcome [1] is reported as “inactive”, the outcome [2] is reported as “inactive” and the Potency [3] is reported as “inactive”.
In the case of `COc1ccc(Cl)cc1C(=O)NCCc1ccc(S(=O)(=O)NC(=O)NC2CCCCC2)cc1`, the outcome [1] is reported as “inactive”, the outcome [2] is reported as “inactive” and the Potency [3] is reported as “inactive”. For the same compound, the Potency [4] was “inactive”, the Potency [5] was “inactive” and the outcome [6] was “inactive”. For the same compound, the outcome [7] was “inactive” and the outcome [12] was “inactive”.
For `NC1CCN(c2cccc(Cl)n2)CC1`, the outcome [1] was “inactive”, the outcome [2] was “inactive” and the Potency [3] was “inactive”. The Potency [4] was “inactive”, the Potency [5] was “inactive” and the outcome [6] was “inactive”.
In the case of `CNCCCC1c2ccccc2C=Cc2ccccc21`, the outcome [1] is reported as “inactive”, the outcome [2] is reported as “inactive” and the Potency [3] is reported as “inactive”. The Potency [4] was “inactive”.
For `CCCn1cnc2c1c(=O)n(CCCCC(C)=O)c(=O)n2C`, the outcome [1] was “inactive”, the outcome [2] was “inactive” and the Potency [3] was “inactive”. The Potency [4] was “inactive” and the Potency [5] was “inactive”.
For `CCCCCCCCCCCCCCCC(=O)NCCO`, the outcome [1] was “inactive”, the outcome [2] was “inactive” and the Potency [3] was “inactive”. The Potency [4] was “inactive”, the Potency [5] was “inactive” and the outcome [6] was “inactive”.
